Lassa entry inh = Lassa virus entry inhibition; Lassa virus pseudotype entry inhibition, cell reporter; Potency, µM (series often up to 37.9 µM), for the others: top-dose activity change, negative = inhibition, hits mostly inhibitors; hit rate 1.2% among 300,000; calls by dose curve; tested in HEK293 cells; also: potency is read from the fitted curve at half-maximal effect; nearly all actives have a fitted effect of over 50% in size
HCMV antiviral = inhibitors of human cytomegalovirus | HFF cells, HCMV-luciferase reporter, 72 h; stronger effect = lower value | activity change, negative = inhibition, % at 57.5 µM | hit rate 4.5% among 410,000 | AID 1259415; in the data active = activity change below about -60%; inconclusive = no clear call, values can overlap the other calls; inactive = above about -39%
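Cell-based, HFFs, 1000 cells/well, 16 h 37C; cpds in DMSO + HCMV-luc, MOI 1 PFU/cell; 72 h 37C; OneGlo luminescence after 5 min RT; norm. to buffer vs Salinomycin 10uM.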
Vaccinia mCherry = vaccinia inhibition (mCherry reporter); AID 720579; hit rate 0.63% among 310,000; Vaccinia virus mCherry reporter infection, fluorescence; Potency, µM (highest dose often 36.5 µM), for the others: top-dose activity change, negative = inhibition, actives largely listed as inhibitors; calls by dose curve; tested in A549 cells; also: potency is read from the fitted curve at half-maximal effect; nearly all actives have a fitted effect of over 35% in size
HCV inh = HCV inhibition. Huh7.5.1 HCVcc-Cre infection, luciferase reporter, 44 h. Potency, µM (highest dose often 41.8 µM), without a hit: top-dose activity change, negative = inhibition, hits mostly inhibitors. hit rate 3.4% among 340,000; active = well fitted inhibition curve with a large enough effect; inconclusive = small, poorly fitted or top-dose-only effect, or another doubt; inactive = no such curve, though single readings can be large or run the other way; also: potency is read from the fitted curve at half-maximal effect
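Cells (1,000/well) were plated 4 h before compound, then infected with HCVcc-Cre virus (~0.5 moi). After 44 h further culture, infection was read as luciferase luminescence following a 15 min substrate incubation at room temperature.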
Vaccinia Venus = vaccinia inhibition (Venus reporter) | Vaccinia virus Venus reporter expression, fluorescence | Potency, µM (highest dose often 36.5 µM), for the others: top-dose activity change, negative = inhibition, hits mostly inhibitors | AID 720580 | hit rate 0.46% among 330,000; calls by dose curve; tested in A549 cells; also: potency is read from the fitted curve at half-maximal effect; nearly all actives have a fitted effect of over 30% in size
Marburg entry inh = inhibitors of Marburg virus binding or cell entry; Marburg virus pseudotyped entry inhibition, cell reporter; Potency, µM (highest dose often 37.8 µM), without a hit: at the top dose activity change, negative = inhibition, hits mostly inhibitors; hit rate 1.8% among 300,000; AID 540276; calls by dose curve; tested in HEK293 cells; also: potency is read from the fitted curve at half-maximal effect
Numbers without * were called inactive; i = inactive; u = inconclusive; x = no result shown; ! = not confirmed by another sample; [ ] = another dose, or the depositor's remark. Only some compounds are listed: those with a hit (about 7.8% of all), similar ones and a draw of the others. % is scaled to controls: 0 for no effect and ±100 for the full control effect.

SMILES	Lassa entry inh	HCMV antiviral	Vaccinia mCherry	HCV inh	Vaccinia Venus	Marburg entry inh
CCSc1nccc(-c2nn(-c3ccc(C)cc3)ccc2=O)n1	u	-4.9	u	u	-28.5%	u
c1ccc(CN2CCC3(CCCc4ccccc43)CC2)cc1	u	-7.2	-14.1%	u	-27.8%	6.31µM*
CCOC(=O)[C@H](C)Oc1ccc2c(C)cc(=O)oc2c1C(C)=O	x	x	x	x	x	14.6%
CC(C)c1nnc(NC(=O)CS(=O)(=O)Cc2ccccc2)s1	12.0%[46.1 µM]	-8.6	-0.4%	2.3%	-10.4%	7.4%[46.1 µM]
COC(=O)C1(C)NC(c2ccc(O)cc2)C2C(=O)N(c3ccc4c(c3)OCCO4)C(=O)C21 (stereo unspecified)	-3.3%	-73.3*	x	9.0%	x	5.1%
C=CCn1c(SCC(=O)Nc2cccnc2Cl)nnc1-c1ccccc1F	u	-65.4*	-23.1%	-5.6%	-7.0%	-7.0%
Cc1cc(C)n2nc(/C(C#N)=C/c3ccccn3)c(C#N)c2n1	10µM*	6.5	u	-23.2%	16.2%	u
Cc1nnc(C)c2c(C)n(Cc3ccc4c(c3)OCO4)c(C)c12	-2.3%	u	x	4.47µM*	x	-9.9%
CC(=O)c1cccc(N=c2scc(-c3ccc(S(=O)(=O)N4CCOCC4)cc3)n2CCO)c1	u	-98.4*	u	1µM*	u	u
NC(=O)c1nn(-c2cccc(Cl)c2)c(=O)cc1O	-17.8%	-7.2	x	20.9%	x	u
CCOc1ccc2nc(NC(=O)CN3CCC(n4nnc5cc(F)ccc54)CC3)sc2c1	u	-68.4*	x	u	x	u
Cc1cc(NCc2ccccc2)n2ncc(-c3ccccc3)c2n1	u	11.1	12.1%	u	8.8%	u
CCOC(=O)c1sc(NC(=O)c2cc(-c3ccc(C)cc3)nc3ccccc23)c(C#N)c1C	4.7%	-102.8*	-16.5%	12.3%	-11.9%	17.6%
COCCn1c(C)cc(C(=O)CSc2ccc3ccccc3n2)c1C	-10.1%	143.2	x	10µM*	-20.7%	2.1%
COc1ccc2[nH]c(C)c(CCNC(=S)Nc3cccc(C)c3)c2c1	u	u	u	-23.8%[8.37 µM]	u	u
CC(=O)c1cccc(S(=O)(=O)Nc2ccc3nc(C)sc3c2)c1	-0.9%	u	i	-18.8%	-8.4%	-28.8%
Cc1ccc(Nc2nc(-c3cccnc3)cs2)cc1C	x	121.1	x	u	x	x
COc1ccc(C2c3ccc4ccccc4c3Oc3ncn(CCN(C)C)c(=N)c32)cc1 (stereo unspecified)	u	-98.7*	u	2.82µM*	u	8.91µM*
CCCCCCCc1nc2sc3c(c2c(=O)n1N)CC(C)(C)OC3	0.8%	0.0	11.3%	3.2%	2.1%	10.9%[46.1 µM]
Cc1occc1C(=O)Nc1cccc(-c2nc(CNC(=O)c3ccc(N4CCCCC4)cc3)c(C)o2)c1	x	x	-10.0%	x	-2.7%	x
O=C(NC(=S)N1CCN(CCO)CC1)C12CC3CC(CC(C3)C1)C2	23.5%[46.1 µM]	-72.8*	-3.9%	16.0%	-14.2%	u
CCOc1ccccc1Nc1ccnc2cc(Cl)ccc12	10µM*	u	i	u	u	u
CCOC(=O)c1c(C)[nH]c(C)c1-c1ccccc1OC	-2.3%	79.6	x	11.8%	u	u
CCc1ccc(NC(=O)Nc2ccccc2OCc2cc(=O)n3ccccc3n2)cc1	-3.1%[46.1 µM]	61.7	i	x	-10.9%	x
Cc1cc(C)c2c(n1)nn1c(C)c(CCC(=O)NCc3ccccc3Cl)c(C)nc21	11.5%[46.1 µM]	4.7	9.8%	x	-9.5%	25.4%[46.1 µM]
SMILES	Lassa entry inh	HCMV antiviral	Vaccinia mCherry	HCV inh	Vaccinia Venus	Marburg entry inh
Cc1sc(NC(=O)c2ccc(Br)s2)c(C(N)=O)c1C	u	209.1	x	11.2µM*	x	u
COc1cccc(-c2coc3ccc(Br)cc3c2=O)c1	x	x	x	x	x	60.8%[14.2 µM]
CC(C)NC(=O)c1ccc2c(=O)n(CC3CCCO3)c(=S)[nH]c2c1 (stereo unspecified)	8.3%	-5.3	-4.5%	-10.6%	-8.2%	-4.4%[46.1 µM]
CC(C)(C)C(=O)Nc1ccc(S(=O)(=O)NC2=NCCCCC2)cc1	x	-0.1	x	7.0%	x	x
CC(C)c1ccc(N(CC(=O)NCCc2ccccc2)C(=O)c2csnn2)cc1	u	-8.8	-3.5%	u	4.8%	u
COc1cc2c3cc1Oc1cc(ccc1O)C[C@@H]1c4c(cc(OC)c(O)c4Oc4ccc(cc4)C[C@H]3N(C)CC2)CCN1C	u	-9.7	i	7.94µM*!	-17.4%	1.84µM*
Nc1ncnc2c1nc(Br)n2C1O[C@H]2COP(=O)(O)O[C@@H]2C1O (stereo partly specified)	x	x	x	x	x	3.16µM*
COc1ccc(NC(=S)Nc2ncccc2C)c(OC)c1	-39.2%	-63.1*	u	-13.4%	u	-28.6%
COc1ccc(-n2cc(CNCC3CCOCC3)c(-c3cccc(F)c3)n2)cc1	x	-88.8*	x	3.7%	x	x
CCCn1c(C)cc(C(=O)COc2ccc(C)nc2[N+](=O)[O-])c1C	14.8%	-89.0*	-10.6%	-27.5%	-5.9%	u
CCCCCCCc1cc2ccccc2c2c(C(=O)OC)c(C(=O)OC)c(C(=O)OC)n12	u	x	x	x	x	18.3%[14.2 µM]
CNC[C@H](O)c1ccc(O)c(O)c1	-0.7%	21.9	-6.1%	11.7%	-12.2%	4.4%
CN(C)C=NC(=O)c1cc(C(=O)c2ccc(Cl)cc2)c[nH]1	-1.7%	-63.3*	-6.3%	u	-11.4%	28.5%[46.1 µM]
COc1cc2nc(N3CCCCC3)nc(NC(C)C)c2cc1OC	x	x	-19.3%	x	u	x
Nc1ncc([N+](=O)[O-])c(N2CCCCCC2)n1	-2.9%[46.1 µM]	-74.6*	i	13.5%	0.0%	5.4%[46.1 µM]
COc1ccc(N2CC(O)(c3ccc(F)cc3)[N+]3=C2CCCC3)cc1 (stereo unspecified)	11.6%	-81.1*	-13.2%	-17.4%	-2.6%	-2.7%
Cc1ccc(C)c(N2CCN(C(=O)c3c4c(nc5ccccc35)C(=O)N(C3CCCCC3)C4)CC2)c1	19.3%[46.1 µM]	41.6	-13.3%	x	-10.5%	x
CC(=O)Nc1ccc2nc(NC(=O)c3ccc([N+](=O)[O-])o3)sc2c1	u	-102.3*	u	-20.8%	u	u
O=C(NNC(=O)c1cccnc1SCc1cccc([N+](=O)[O-])c1)c1ccc(F)cc1	u	-91.6*	-10.3%	u	-15.4%	u
